# Screening results from PubChem BioAssay.
# TEAD-YAP block: TEAD-YAP interaction inhibition | HEK-TIYL cells, TEAD-Gal4/YAP UAS-luciferase luminescence | inhibition, % at 9.12 µM | 640,000 compounds, 1.4% hits; in the data active = inhibition above about 32%
# GPR151 ag: activators of human GPR151; 650,000 compounds, 1% hits; activation, % at 11.2 µM; PathHunter beta-arrestin GPR151 cells, luminescence; in the data active = activation above about 4.9%
# Target sequence (Q8TDV0 whole entry, looked up): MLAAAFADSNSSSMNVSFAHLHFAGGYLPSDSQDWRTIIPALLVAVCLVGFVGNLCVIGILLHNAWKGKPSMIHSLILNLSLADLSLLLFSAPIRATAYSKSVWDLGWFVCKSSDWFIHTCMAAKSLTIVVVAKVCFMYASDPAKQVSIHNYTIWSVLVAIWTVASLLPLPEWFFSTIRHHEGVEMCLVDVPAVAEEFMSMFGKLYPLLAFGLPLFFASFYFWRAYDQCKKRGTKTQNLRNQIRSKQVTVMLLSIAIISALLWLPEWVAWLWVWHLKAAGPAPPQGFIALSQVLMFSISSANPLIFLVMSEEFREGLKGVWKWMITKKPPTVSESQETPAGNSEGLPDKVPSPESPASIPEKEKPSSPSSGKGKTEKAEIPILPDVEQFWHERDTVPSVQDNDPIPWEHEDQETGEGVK
# FBW7 act: human FBW7 E3 ligase activation, primary screen. AlphaScreen FBW7–phospho-cyclin E peptide binding, activator screen. Q969H0. normalized activity (activation), % at 26.1 µM. 650,000 compounds, 0.13% hits. AID 1259310; in the data active = normalized activity above about 1.9%;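 also: purified mutant Fbw7 with reduced substrate affinity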
# MITF primary: blocks human microphthalmia-associated transcription factor | O75030 | AlphaScreen MITF homodimerization, bead proximity signal | inhibition, % at 2.6 µM | 650,000 compounds, 0.91% hits; in the data active = inhibition above about 50%
# Hits are given with their value; 0 = inactive. This is a sample that favours compounds with a hit; in the whole collection about 3.4% have one here.
SMILES,TEAD-YAP block,GPR151 ag,FBW7 act,MITF primary
O=C(N/N=C/c1c[nH]c2ccccc12)c1ccncc1,0,0,0,0
COc1ccccc1NC(=O)CCc1nc(-c2ccc(C(C)(C)C)cc2)no1,71,0,0,0
Oc1cccnc1NC(c1ccccc1F)c1ccc2cccnc2c1O (stereo not drawn),36,0,0,0
O=c1c2ccccc2ncn1CCOc1ccccc1Br,0,0,0,0
CC(C)CCSc1nc2ccccc2c2nc(-c3ccc([N+](=O)[O-])cc3)nn12,0,0,0,0
Clc1ccc(/C=C/C2=Nc3cccc4cccc(c34)N2)cc1,0,0,0,0
O=C(O)c1ccc2c(c1)C1C=CCC1C(c1ccncc1)N2 (stereo not drawn),0,0,0,56
CCN(CC)c1ccc2cc(-c3nc(-c4ccccc4)cs3)c(=O)oc2c1,0,0,0,0
Cc1cc(C(=O)NN)c2ccccc2n1,43.6,0,0,0
COc1cc(/C=N/n2cnnc2)ccc1OCc1cccc(C(=O)O)c1,78,0,0,0
CCn1nnc(NC(=O)c2ccc(C)c(C)c2)n1,0,0,0,0
CCOc1cc(C2CC(=O)NC3=C2C(=O)CC(c2cccs2)C3)ccc1O (stereo not drawn),0,0,0,0
CCCNC(=O)C1CCN(c2ccc(Nc3ccc(-n4ccnc4)cc3)nn2)CC1,0,0,0,0
O=C(CN1C(=O)[C@@H]2CCCN2C(=O)c2ccccc21)Nc1ccccc1F,0,0,0,0
COc1ccc(-c2ocnc2C(=O)NCCN2CCCCCC2)cc1OC,0,0,0,0
O=c1c(CN2CCN(c3cccc(Cl)c3)CC2)coc2ccccc12,43.2,0,0,53.1
COCCN=c1scc(-c2ccccc2)n1/N=C1\CCc2ccccc21,72,0,0,0
CCN(CC)c1nc(Nc2ccc(N3CCOCC3)cc2)nc(Nc2ccc(-n3ccnc3)cc2)n1,65,0,0,0
COc1cc(Nc2nc(-c3ccc(C(N)=O)cc3)nc3c2ncn3-c2ccccc2)cc(OC)c1OC,0,0,0,0
CCOC(=O)c1ccc2c(c1)C1C=CCC1C(C(=O)O)N2 (stereo not drawn),0,0,0,76
O=C(O)C1Nc2c(O)ccc(Br)c2C2C=CCC12 (stereo not drawn),0,0,0,85.7
Cn1cc(C(=O)N/N=C/c2c[nH]c3ccccc23)c2ccccc21,37,0,0,0
Cc1ccc(-n2[nH]c(C)c(C=Nc3cccc(Nc4ccccc4)c3)c2=O)cc1C,0,0,0,0
CN(CC(=O)Nc1ccc(F)cc1)C(=O)CCl,42.4,0,0,0
COC(=O)c1cccc(NC(=O)c2ccc[n+](C)c2)c1,0,0,0,0
SMILES,TEAD-YAP block,GPR151 ag,FBW7 act,MITF primary
CCc1ccc(S(=O)(=O)Nc2ccc3oc(C)c(C(=O)OC)c3c2)cc1,60,0,0,0
CC1=C(C(=O)OCc2ccccc2)C(c2cn(-c3ccccc3)nc2-c2ccc(C)cc2)C(C(=O)OCc2ccccc2)=C(C)N1,0,0,0,0
Cc1cc(C)c2cc(C#N)c(NCCCNC(=S)NCCCN(C)C)nc2c1,0,0,0,0
CC(C)(C)OC(=O)N/N=C\c1ccc(OC(=O)c2ccco2)cc1,59,0,0,0
Clc1ccc(Nc2ncnc3c2cnn3-c2ccccc2)cc1,0,0,0,0
CCOc1ccccc1NC(=O)CN(c1ccc(F)c(Cl)c1)S(C)(=O)=O,0,0,0,0
O=C(N/N=C/c1cc2c3c(c1O)CCCN3CCC2)c1ccncc1,75,0,0,66
Clc1cc(Br)ccc1OCCCn1ccnc1,0,0,0,0
Cc1ccc(NC(=O)C2(N(C)C(=O)Cc3nc(N)n[nH]3)CCCCC2)cc1,0,0,0,0
COc1cc2nc(CN3CCN(c4ccccn4)CC3)[nH]c(=O)c2cc1OC,72.9,0,0,0
CC(=O)NC(NC(=S)Nc1cccc2cccnc12)C(Cl)(Cl)Cl (stereo not drawn),0,0,0,0
Cc1ccc(CC(=O)N2CC(=O)Nc3ccccc32)cc1,45,0,0,0
